Values joined by “and” are separate entries in the source; they are usually repeats but may differ in a detail not shown here. Equal entries are not always repeated. For some of these results: Potency and affinity values are given separately. The source holds several records for some structures; these can differ, active in one and inactive in another. Active and inactive are the calls of the source.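 Rule for the calls, unless noted: active = thallium flux through the channel raised or lowered by more than 3 SD from vehicle-only wells, actives on both sides; inactive = the rest.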
Columns and labels:
[1] = compounds altering viability of human ES cells (AID 493140; call rule not given here;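 note: cells exposed to compounds for four days before counting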); conditions: human embryonic stem cell survival screen; stronger effect = higher value
[2] = P. berghei load reduction in hepatocytes – cell-based, HepG2, luciferase luminescence, HepG2 viability, primary screen (AID 624349; in the data active = parasite load remaining mostly below about 12%, no sharp cut-off; inactive = mostly above about 10%;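 note: 100% = mean of DMSO negative control wells on the same plate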); conditions: P. berghei liver stage in HepG2, luciferase luminescence, concentration not given here; parasite load remaining: stronger effect = lower value; viability: measured here: HepG2 viability without parasites
[3] = signal quenchers or enhancers, Cy5 substrate/SSB – biochemical, NIH Clinical Collection, E. coli SSB, artefact control for HCV NS3 helicase inhibitor project (AID 743268; call rule not given here); conditions: Cy5-oligo bound E. coli SSB, fluorescence interference
[4] = modulation of C. elegans fzo-1 (AID 1259413; call rule not given here;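 note: fzo-1 mutant C. elegans worms in liquid wells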); conditions: C. elegans fzo-1 modulator screen, mean read-out; stronger effect = higher value
[5] = galactose survival enhancers in mitochondrial complex I cybrids – cell-based, galactose medium, ATP luminescence, primary screen (AID 1645843;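 active = z-score of at least 1.8 in each of two replicates, scored against plate mean and spread of sample wells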;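 note: positive z means more ATP and so rescue of galactose-driven cybrid death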); conditions: complex I mutant cybrid cells, 72 h, stronger effect = higher value
F380Y/beta1 = test: BK channel mutant inhibitors and activators – cell-based, U2OS BacMam, thallium flux, beta subunits, selectivity assay, profiling panel (AID 1259406); conditions: U2OS BacMam BK variants, at 30 µM;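 note: initial slope of Thallos dye fluorescence rise after thallium is added; log ratio against the mean of 0.3% DMSO vehicle wells on the same plate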
F380Y/beta4 = test: as above; conditions: U2OS BacMam BK variants, at 30 µM
R275C = test: as above; conditions: U2OS BacMam BK variants, at 30 µM
R275C/beta1 = test: as above; conditions: U2OS BacMam BK variants, at 30 µM
R275C/beta2Delta = test: as above; conditions: U2OS BacMam BK variants, at 30 µM
R275C/beta4 = test: as above; conditions: U2OS BacMam BK variants, at 30 µM
R275C/Slo1WT/beta2 = test: as above; conditions: U2OS BacMam BK variants, at 30 µM
[6] = blockers of polyQ-driven CASP3 activation – cell-based (AID 1583); conditions: polyglutamine-induced caspase-3 activation, cell assay; stronger effect = higher value;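 tested at 10 µM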
[7] = yeast 75Q aggregation reduction – 75Q-TubU reporter (AID 1593); conditions: Yeast 75Q polyglutamine aggregation reporter
[8] = restoration of touch response, mutant HTT neurons – whole organism, C. elegans mechanosensory neurons, N-terminal huntingtin (AID 1599); conditions: C. elegans polyQ-huntingtin mechanosensory neurons, stronger effect = higher value
[9] = blockers of cytochrome c efflux from mitochondria – biochemical, purified mitochondria (AID 1603); conditions: stronger effect = lower value;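 note: mouse liver mitochondria challenged with calcium chloride; signal normalized to the plate average as 100%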
[10] = polyglutamine aggregate formation blockers (AID 1604); conditions: polyglutamine-induced protein aggregation inhibition assay; stronger effect = higher value; tested at 2.5 µM
[11] = glutamate transport activators, MN-1 cells, MN-1 cell line (AID 1612); conditions: MN-1 motor neuron cells, stronger effect = higher value;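 note: tested at 1 µM final; 0% = mean of DMSO vehicle wells on each plate; positive means more glutamate uptake than control and negative means less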
[12] = 75Q-TubH aggregate inhibition, S. cerevisiae, yeast (AID 1616); conditions: S. cerevisiae 75Q-TubH polyglutamine aggregation suppression; stronger effect = higher value

COc1cc([C@@H]2c3cc4c(cc3[C@H](O)[C@H]3COC(=O)[C@H]23)OCO4)cc(OC)c1OC
inactive: survival [1] 0.917 | parasite load remaining [2] 94.8% and 112% and 73% | fluorescence ratio [3] 1.01 | mean signal [4] 221 | z-score [5] 0.5 | log fold change Tl+ flux (F380Y/beta1) 0.00363 | log fold change Tl+ flux (F380Y/beta4) 0.0253 | log fold change Tl+ flux (R275C) -0.0185 | log fold change Tl+ flux (R275C/beta1) 0.0124 | log fold change Tl+ flux (R275C/beta2Delta) 0.0291 | log fold change Tl+ flux (R275C/beta4) 0.0119 | log fold change Tl+ flux (R275C/Slo1WT/beta2) 0.00946
107% and 103% and 113%: viability [2]

CC(COc1ccccc1)NC(C)C(O)c1ccc(O)cc1 (centres undefined)
103% and 49.4% and 92.3%: viability [2]
inactive: survival [1] 10.8 | parasite load remaining [2] 51.4% and 31.5% and 101% | fluorescence ratio [3] 1 | mean signal [4] 247 | z-score [5] 0.74 | log fold change Tl+ flux (F380Y/beta1) 0.0456 | log fold change Tl+ flux (F380Y/beta4) 0.0762 | log fold change Tl+ flux (R275C) 0.0486 | log fold change Tl+ flux (R275C/beta1) 0.000959 | log fold change Tl+ flux (R275C/beta2Delta) 0.0577 | log fold change Tl+ flux (R275C/beta4) 0.0625 | log fold change Tl+ flux (R275C/Slo1WT/beta2) 0.0192

CN(C)CC/C=C1\c2ccccc2COc2ccccc21
inactive: survival [1] 18.8 | parasite load remaining [2] 66.1% and 36% and 100% | fluorescence ratio [3] 0.98 | mean signal [4] 222 | z-score [5] -0.51 and -1.11 | log fold change Tl+ flux (F380Y/beta1) 0.078 | log fold change Tl+ flux (F380Y/beta4) 0.0925 | log fold change Tl+ flux (R275C) -0.0142 | log fold change Tl+ flux (R275C/beta2Delta) 0.0609 | log fold change Tl+ flux (R275C/beta4) 0.0396 | log fold change Tl+ flux (R275C/Slo1WT/beta2) -0.0225
active: log fold change Tl+ flux (R275C/beta1) 0.119
121% and 46.9% and 88.3%: viability [2]

c1ccc2c(CC3=NCCN3)cccc2c1
16.4%: inhibition [6]
79.6%: inhibition of aggregation [10]
1.14: cytochrome c release ratio [9]
-1.7: rescue above control [8]
1.49: aggregation suppression score [12]
inactive: survival [1] 12.7 | fluorescence ratio [3] 1.03 | mean signal [4] 245 | z-score [5] 0.47 and 0.505 | log fold change Tl+ flux (F380Y/beta1) 0.0282 | log fold change Tl+ flux (F380Y/beta4) 0.0394 | log fold change Tl+ flux (R275C) -0.0401 | log fold change Tl+ flux (R275C/beta1) -0.0378 | log fold change Tl+ flux (R275C/beta2Delta) 0.00508 | log fold change Tl+ flux (R275C/beta4) -0.0196 | log fold change Tl+ flux (R275C/Slo1WT/beta2) -0.0172
-6.49%: glutamate uptake change [11]
1.41: score [7]

CC(C)Oc1ccc2c(=O)c(-c3ccccc3)coc2c1
active: log fold change Tl+ flux (R275C/beta1) -0.122 | log fold change Tl+ flux (R275C/beta2Delta) -0.0975
inactive: parasite load remaining [2] 170% | fluorescence ratio [3] 1.05 | mean signal [4] 191 | z-score [5] -0.74 | log fold change Tl+ flux (F380Y/beta1) -0.0734 | log fold change Tl+ flux (F380Y/beta4) -0.0682 | log fold change Tl+ flux (R275C) -0.0788 | log fold change Tl+ flux (R275C/beta4) -0.0145 | log fold change Tl+ flux (R275C/Slo1WT/beta2) 0.013
63.7%: viability [2]

CN(C)c1ccc(O)c2c1C[C@H]1C[C@H]3[C@H](N(C)C)C(=O)C(C(N)=O)=C(O)[C@@]3(O)C(=O)C1=C2O
0: rescue above control [8]
88.9%: inhibition of aggregation [10]
0.98: score [7]
0.425: aggregation suppression score [12]
0.25: cytochrome c release ratio [9]
-1.26 (inactive) and 2.96 (active): z-score [5]
inactive: survival [1] 9.58 | fluorescence ratio [3] 0.97 | log fold change Tl+ flux (F380Y/beta1) 0.00506 | log fold change Tl+ flux (F380Y/beta4) 0.0112 | log fold change Tl+ flux (R275C) -0.0348 | log fold change Tl+ flux (R275C/beta1) -0.00562 | log fold change Tl+ flux (R275C/beta2Delta) -0.0532 | log fold change Tl+ flux (R275C/beta4) -0.0291 | log fold change Tl+ flux (R275C/Slo1WT/beta2) -0.0415
5.89%: glutamate uptake change [11]
-8.86%: inhibition [6]

CC(=O)[C@H]1CC[C@H]2[C@@H]3C[C@H](C)C4=CC(=O)CC[C@]4(C)[C@H]3[C@@H](O)C[C@]12C
inactive: survival [1] 6.42 | parasite load remaining [2] 57.6% and 67.9% | fluorescence ratio [3] 0.93 | mean signal [4] 277 | z-score [5] -0.825 | log fold change Tl+ flux (F380Y/beta1) -0.00433 | log fold change Tl+ flux (F380Y/beta4) -0.0204 | log fold change Tl+ flux (R275C) -0.0356 | log fold change Tl+ flux (R275C/beta1) 0.0813 | log fold change Tl+ flux (R275C/beta2Delta) 0.0373 | log fold change Tl+ flux (R275C/beta4) -0.0699 | log fold change Tl+ flux (R275C/Slo1WT/beta2) -0.105
84.9% and 91.5%: viability [2]

c1ccc(-c2ccc(C(c3ccccc3)n3ccnc3)cc2)cc1 (centres undefined)
inactive: fluorescence ratio [3] 1.01 | mean signal [4] 204 | z-score [5] -1.87 and -2.02 | log fold change Tl+ flux (F380Y/beta1) 0.00744 | log fold change Tl+ flux (F380Y/beta4) 0.00227 | log fold change Tl+ flux (R275C) -0.0477 | log fold change Tl+ flux (R275C/beta4) -0.0228 | log fold change Tl+ flux (R275C/Slo1WT/beta2) -0.0124
active: log fold change Tl+ flux (R275C/beta1) 0.164 | log fold change Tl+ flux (R275C/beta2Delta) -0.336

Cc1cccc(Nc2ccncc2S(=O)(=O)NC(=O)NC(C)C)c1
active: log fold change Tl+ flux (R275C) -0.147
83% and 88.5% and 82%: viability [2]
inactive: survival [1] 8.33 | parasite load remaining [2] 136% and 72.2% and 143% | fluorescence ratio [3] 1.01 | mean signal [4] 241 | z-score [5] 1.21 | log fold change Tl+ flux (F380Y/beta1) 0.0627 | log fold change Tl+ flux (F380Y/beta4) -0.0278 | log fold change Tl+ flux (R275C/beta1) 0.0246 | log fold change Tl+ flux (R275C/beta2Delta) 0.0124 | log fold change Tl+ flux (R275C/beta4) 0.029 | log fold change Tl+ flux (R275C/Slo1WT/beta2) 0.0277

Nc1nc2ncc(CNc3ccc(C(=O)N[C@@H](CCC(=O)O)C(=O)O)cc3)nc2c(=O)[nH]1
1.08: cytochrome c release ratio [9]
1.02: score [7]
1.14: aggregation suppression score [12]
0.74%: glutamate uptake change [11]
inactive: fluorescence ratio [3] 0.95 | mean signal [4] 246 | z-score [5] -0.64 | log fold change Tl+ flux (F380Y/beta1) -0.0026 | log fold change Tl+ flux (F380Y/beta4) 0.025 | log fold change Tl+ flux (R275C) -0.0335 | log fold change Tl+ flux (R275C/beta1) 0.00862 | log fold change Tl+ flux (R275C/beta2Delta) 0.0304 | log fold change Tl+ flux (R275C/beta4) -0.0613 | log fold change Tl+ flux (R275C/Slo1WT/beta2) -0.0318
15.9%: inhibition [6]
-0.86: rescue above control [8]
77.8%: inhibition of aggregation [10]

From PubChem BioAssay
